# Shown is part of a subset that was picked to be rich in hits.
# Shiga toxin inh: blocks Shiga toxin action in Vero cells | Vero cells, Shiga toxin protein synthesis inhibition reporter | inhibition, % at 38.7 µM | actives 9.2% (n = 290,000); in the data active = inhibition mostly above about 28%, no sharp cut-off; inactive = mostly below about 43%; note: 0% is about no effect
# LmPK inh: inhibitors of Leishmania mexicana pyruvate kinase | purified LmPK, Kinase-Glo ATP luminescence, 1 h | Potency, µM (highest dose often 57.5 µM), for inactives: top-dose activity change, negative = inhibition, usual class: inhibitors | actives 0.37% (n = 290,000); note: potency is the fitted concentration of half-maximal effect; % is set by controls: 0 for no effect and ±100 for the full control effect
# Target sequence (Q27686 whole entry, looked up): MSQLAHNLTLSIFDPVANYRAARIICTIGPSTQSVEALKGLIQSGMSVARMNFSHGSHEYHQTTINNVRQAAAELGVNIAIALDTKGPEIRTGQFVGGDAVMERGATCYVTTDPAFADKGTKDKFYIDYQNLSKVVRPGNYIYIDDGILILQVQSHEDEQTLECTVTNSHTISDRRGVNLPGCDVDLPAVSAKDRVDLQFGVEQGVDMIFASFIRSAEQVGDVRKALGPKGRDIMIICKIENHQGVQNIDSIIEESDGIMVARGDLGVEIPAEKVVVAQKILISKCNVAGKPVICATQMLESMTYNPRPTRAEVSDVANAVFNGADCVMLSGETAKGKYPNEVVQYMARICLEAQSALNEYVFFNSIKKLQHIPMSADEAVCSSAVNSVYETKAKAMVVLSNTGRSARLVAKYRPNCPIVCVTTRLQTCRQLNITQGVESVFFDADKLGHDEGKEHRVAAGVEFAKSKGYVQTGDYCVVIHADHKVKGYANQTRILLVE
#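 Pyruvate kinase activity monitored as ATP production (luciferase luminescence). Conditions: 0.1 nM enzyme, 0.5 mM PEP, 0.1 mM ADP, 1 h, RT; normalized against uninhibited and no-enzyme wells.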
# Tb PYK inh: inhibitors of Trypanosoma brucei pyruvate kinase; Q57TT1; TbPYK enzyme, Kinase-Glo Plus ATP luminescence, 45 min; Potency, µM (top dose mostly 76.8 µM), for the others: at the top dose activity, negative = inhibition, most hits filed as inhibitors; actives 0.12% (n = 410,000); AID 624173; note: potency is the fitted concentration of half-maximal effect; % is set by controls: 0 for no effect and ±100 for the full control effect; nearly all actives have a fitted effect of over 50% in size
#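 ADP (130 uM final) triggers the TbPYK reaction after compound addition; incubation is 45 min at room temperature. Kinase-Glo Plus is then added and luminescence imaged. Normalized data are fitted to concentration-effect curves.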
# CHX counter-1: counter-screen for Shiga toxin inhibitors: cycloheximide protein synthesis inhibition; cell reporter, cycloheximide protein synthesis inhibition counterscreen; max response, %; AID 2314; actives 12% (n = 300,000); in the data active = max response mostly above about 13%, no sharp cut-off; inactive = mostly below about 14%; note: read at 38.3 µM for the half of the compounds with a filed dose; 0% is about no effect
# Sm TGR inh: blocks Schistosoma mansoni thioredoxin glutathione reductase. Q962Y6. purified TGR, DTNB reduction, TNB absorbance 405 nm. Potency, µM (doses to about 114 µM), for inactives: at the top dose activity change, negative = inhibition, most hits filed as inhibitors. actives 3% (n = 360,000); note: potency is the fitted concentration of half-maximal effect; % is set by controls: 0 for no effect and ±100 for the full control effect; nearly all actives have a fitted effect of over 60% in size
#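 First, TGR (20 nM dispensed) and NADPH were mixed with compound. Second, a 15 min room-temperature incubation followed. Third, further NADPH and then DTNB were added to start the reaction. Finally, TNB absorbance was monitored kinetically.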
# Giardia FBPA inh: inhibitors of Giardia lamblia fructose-1,6-bisphosphate aldolase | Potency, µM (doses to about 59.6 µM), for inactives: top-dose activity, negative = inhibition, hits mostly inhibitors | actives 0.71% (n = 290,000) | purified Giardia FBPA | AID 2451; note: potency is the fitted concentration of half-maximal effect; % is set by controls: 0 for no effect and ±100 for the full control effect; nearly all actives have a fitted effect of over 55% in size
#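 Giardia FBPA (40 nM reagent) was preincubated 10 min at RT with compound (up to 57.5 uM final), then substrate plus GAPDH/TPI/NAD/arsenate coupling system with diaphorase/resazurin was added; resorufin fluorescence (525/598 nm) was read after 20 min.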
# CHX counter-2: counter-screen for Shiga toxin inhibitors: cycloheximide protein synthesis block; actives 3% (n = 510); Cycloheximide counterscreen, protein synthesis reporter, Shiga toxin assay; Potency, µM (titrated, usually from 38.3 µM), for the others: at the highest dose activity (activation), usual class: activators; shares compounds with Shiga toxin inh; calls by dose curve; note: potency is the fitted concentration of half-maximal effect; 0% is about no effect
# Active calls of the source: *; u = inconclusive; x = not tested or not shown; + = active, no number; [ ] = another dose, or the depositor's remark. Unless noted, calls come from the whole dose curve; as a rule, active = well fitted curve in the direction sought with a large enough effect; inconclusive = small, poorly fitted or top-dose-only effect, or another doubt; inactive = no such curve, though single readings can be large; an effect the other way counts as inactive or inconclusive.
SMILES,Shiga toxin inh,LmPK inh,Tb PYK inh,CHX counter-1,Sm TGR inh,Giardia FBPA inh,CHX counter-2
COc1ccc(Br)cc1S(=O)(=O)Nc1cc(-c2cn3ccccc3n2)ccc1C,x,x,-3%,x,0%,x,x
O=C(Nc1ccccc1)c1ccccc1O,59*,-2%,-8%,18,-9%,1%,22µM*
NC(=O)[C@@H]1CCCN1C(=O)c1ccc2nc(Cc3cccc(Cl)c3)oc2c1,24*,-6%,6%,-2,-12%,x,0%
CCOc1cc(/C=C2/SC(=S)N(CC3CCCO3)C2=O)ccc1O (stereo not drawn),44,1%,-11%,16,-20%,-4%,x
Cc1cccc(Cn2cc(SCC(=O)Nc3nccs3)c3ccccc32)c1,23*,-1%,-5%,8,-9%,-1%,u
CCC1CCCCN1CCCNC(=O)c1ccc2nc(N3CCCCC3)sc2c1 (stereo not drawn),17,0%,-2%,15,-18%,-2%,x
CCCCn1c(-c2ccc(S(=O)(=O)N3CCOCC3)cc2)csc1=Nc1ccccc1,x,x,2%,x,0%,x,x
Cc1cccc(NC(=O)c2cc(-c3cccnc3)nc3c(C)cccc23)n1,-8,-6%,-8%,-2,48%,x,x
COc1ccc2cc(C(=O)NCc3ccccc3)[nH]c2c1,31*,8%,-22%,12,-15%,-7%,u
CCOc1cc(/C=N/Nc2nc(C)cc(=O)[nH]2)ccc1O,-6,8%,-3%,-2,-8%,-12%,x
COC(=O)C(O)(c1ccc(N(C)S(=O)(=O)c2ccccc2)cc1)C(F)(F)F (stereo not drawn),84*,1%,3%,13,-2%,-4%,u
CCCCSCCCNC(=O)CCCN1C(=O)c2ccccc2Sc2ncccc21,32*,5%,-8%,2,2%,-3%,5%
COc1cccc(Nc2nc(NCCO)c3ccccc3n2)c1,50*,1%,-9%,10,1%,-18%,1%
Cc1cccc(NC(=O)c2ccc3snnc3c2)c1C,x,x,4%,x,7%,x,x
O=C(O)CC(NS(=O)(=O)c1ccc(Cl)s1)c1ccccc1 (stereo not drawn),x,x,1%,x,-3%,x,x
O=C1C(Cl)=C(Nc2ccccc2)C(=O)c2ccccc21,69*,-3%,-3%,9,1µM*,u,u
Cc1cc(C)c2nc(-c3ccccn3)cc(C(=O)NCc3ccco3)c2c1,10*,1%,-6%,17,u,-22%,u
CC(=O)Nc1ccc(N2C(C(C)=O)=NN(c3ccccc3)C2c2cccs2)cc1 (stereo not drawn),6,2%,3%,0,10%,0%,x
O=C(NCC1CCCO1)Nc1ccc2c(c1)OCO2 (stereo not drawn),43*,1%,-7%,7,14%,-3%,u
Cc1nc(N2CCN(C(=O)c3ccco3)CC2)nc2c1C(=O)CCC2,36*,-14%,1%,15,0%,x,u
C=CCNc1sc(C(=O)c2ccccc2)c(N)c1-c1nc2ccccc2s1,73*,1%,u,13,-10%,1%,u
NC(=O)Cc1ccc(C(=O)c2ccccc2F)s1,38*,-2%,-7%,15,8%,8%,0%
CC(C)c1ccc(Cn2ccc3c4c(N)nc(NC5CC5)nc4ccc32)cc1,x,x,x,x,x,-24%,x
CNC(=O)CSc1nnc(-c2cc(C)cc(C)c2)o1,27*,0%,1%,1,7%,5%,1%
NS(=O)(=O)c1ccc(CCNC(=O)c2ccc(NC3=NC4CS(=O)(=O)CC4S3)cc2)cc1 (stereo not drawn),114*,-2%,-6%,-4,5%,-25%,-1%
SMILES,Shiga toxin inh,LmPK inh,Tb PYK inh,CHX counter-1,Sm TGR inh,Giardia FBPA inh,CHX counter-2
O=C(Nc1ccc(Cl)cc1)C(c1ccccc1)N(CCO)CCO (stereo not drawn),13,2%,4%,3,-14%,-2%,x
O=C(c1ccco1)N1CCN(CCCCOc2cccc3ccccc23)CC1,37*,6%,0%,7,-15%,-18%,0%
CC1Cc2ccccc2N1Cc1cc(=O)n2ccsc2n1 (stereo not drawn),25*,0%,-20%,1,22µM*,u,0%
Cc1cc(NC(=O)C(C)(C)C)no1,-4,0%,4%,-1,8%,0%,x
OC(c1ccccc1)c1nc(-c2ccc3c(c2)OCO3)cs1 (stereo not drawn),x,x,6%,x,x,x,x
COc1ccc(NC(=O)c2cccnc2Nc2ccc(OC)cc2)cc1,42*,-2%,-4%,5,10%,0%,1%
Cc1cc(C(=O)CSc2nncs2)c(C)n1-c1c(C)n(C)n(-c2ccccc2)c1=O,-11,-2%,17%,3,-33%,0%,x
Cc1sc(NC(=O)C2CCCC2)c(C#N)c1C,19*,2%,-24%,1,-9%,-19%,1%
CC(C)(C)c1cc(CCC(=O)N2CCC2)cc(C(C)(C)C)c1O,14*,-9%,26%,14,-24%,x,5%
Cc1[nH]n(-c2ccccc2)c(=O)c1N=Nc1ccc(Cl)cc1,x,12%,-3%,0,0%,u,x
CC(=O)Nc1ccc(NC(=O)COC(=O)c2c3c(nc4ccccc24)CCN(Cc2ccccc2)C3)cc1,22*,-4%,-7%,1,-7%,-5%,-4%
CCCCN(CCCC)c1nc(-c2ccccc2)nc2ccccc12,x,x,-1%,x,-2%,x,x
O=C(O)C/C(=C\c1cc(Br)cs1)c1nc2ccccc2o1,40*,7%,-4%,10,-5%,5%,3%
CCOc1ccc(OCCSc2nc3ccccc3[nH]2)cc1,19,4%,-4%,19,3%,-9%,x
COc1ccccc1/C=C/c1nc(C#N)c(N2CCCCCC2)o1,x,x,0%,x,10%,x,x
CC1CCC/C=C/C2CC(O)CC2C(O)/C=C/C(=O)O1 (stereo not drawn),41*,-2%,0%,5,-6%,-1%,-7%
COc1cccc(Cc2nc3ccccc3nc2SCC(=O)NCc2ccc(C)cc2)c1,x,x,20%,x,1%,x,x
CCOC(=O)C1CCN(C(=O)c2ccc(C)o2)CC1,x,x,-2%,x,x,x,x
COc1ccc(NC(=O)c2ccccc2[N+](=O)[O-])cc1,40*,-3%,-13%,5,5%,-2%,5%
CCCC(=O)Nc1ccc(NC(=O)c2cccc(OC)c2)cn1,-3,-12%,6%,1,0%,15%,x
